Tests used:
Assay in all cases: PBM binding z-score (relative to random genomic background probes); higher = stronger binding; sequences stand for … in GC…GCGATTGACAGCGTAGAATGAAGG
[1] = system: FXR:RXRa (NR concentration 270 nM, RXRa partner concentration 90 nM)
Summary of the method: (§1)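 On custom Agilent 4×180K arrays, double-stranded probes with 34-nt variable regions carried direct-repeat seeds, single-nucleotide variants, half-site ablations or random human genomic background. Ligand-free nuclear receptor dimers were applied for 1 h, and binding was read with antibodies against each partner (one per run). Binding z-scores come from regression-normalized fluorescence, with the random background probes as reference.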

[2] = system: LXRa:RXRa (NR concentration 270 nM, RXRa partner concentration 90 nM)
Summary of the method: as §1

[3] = system: LXRa homodimer (NR concentration 270 nM)
Summary of the method: as §1

[4] = system: LXRb:RXRa (NR concentration 270 nM, RXRa partner concentration 90 nM)
Summary of the method: as §1

[5] = system: LXRb homodimer (NR concentration 270 nM)
Summary of the method: as §1

[6] = system: PPARa:RXRa (NR concentration 270 nM, RXRa partner concentration 90 nM)
Summary of the method: as §1

[7] = system: PPARg:RXRa (NR concentration 180 nM, RXRa partner concentration 90 nM)
Summary of the method: as §1

[8] = system: PPARg:RXRa 270nM:90nM, anti-RXR (NR concentration 270 nM, RXRa partner concentration 90 nM)
Summary of the method: as §1

[9] = system: PPARg:RXRa 30nM:10nM, anti-RXR (NR concentration 30 nM, RXRa partner concentration 10 nM)
Summary of the method: as §1

[10] = system: PPARg:RXRa 90nM:30nM, anti-RXR (NR concentration 90 nM, RXRa partner concentration 30 nM)
Summary of the method: as §1

[11] = system: PPARg:RXRa DBDmut IVT, anti-RXR (DBD mutation: RXRa K156A/R161A, NR concentration 270 nM, RXRa partner concentration 90 nM)
Summary of the method: as §1

[12] = system: PPARg:RXRa IVT, anti-PPARg (NR concentration 270 nM, RXRa partner concentration 90 nM)
Summary of the method: as §1

[13] = system: PPARg DBDmut:RXRa IVT, anti-PPARg (DBD mutation: PPARg1 K132A/R137A, NR concentration 270 nM, RXRa partner concentration 90 nM)
Summary of the method: as §1

[14] = system: PPARg DBDmut IVT, anti-PPARg (DBD mutation: PPARg1 K132A/R137A, NR concentration 270 nM)
Summary of the method: as §1

[15] = system: PPARg homodimer (NR concentration 180 nM)
Summary of the method: as §1

[16] = system: PXR:RXRa (NR concentration 270 nM, RXRa partner concentration 90 nM)
Summary of the method: as §1

[17] = system: PXR homodimer (NR concentration 270 nM)
Summary of the method: as §1

[18] = system: RARa:RXR (NR concentration 270 nM, RXRa partner concentration 90 nM)
Summary of the method: as §1

[19] = system: RARa homodimer (NR concentration 270 nM)
Summary of the method: as §1

[20] = system: RARb:RXRa (NR concentration 270 nM, RXRa partner concentration 90 nM)
Summary of the method: as §1

CCTCGGAGGACAGAACGTCAGAGCTGTCCGCTTT
PBM binding z-score [1]: -0.455
PBM binding z-score [2]: -0.498
PBM binding z-score [3]: -0.707
PBM binding z-score [4]: -1.16
PBM binding z-score [5]: -1.1
PBM binding z-score [6]: -1.32
PBM binding z-score [7]: -0.391
PBM binding z-score [8]: -1.32
PBM binding z-score [9]: -1.28
PBM binding z-score [10]: -1.56
PBM binding z-score [11]: -0.575
PBM binding z-score [12]: -0.846
PBM binding z-score [13]: -2.12
PBM binding z-score [14]: -1.43
PBM binding z-score [15]: -1.05
PBM binding z-score [16]: -1.12
PBM binding z-score [17]: -0.765
PBM binding z-score [18]: -1.04
PBM binding z-score [19]: -0.587
PBM binding z-score [20]: 0.103

CGTCAAAGTTCAAGGTAAGGTAACAGAAAGCAGC
PBM binding z-score [1]: 6.16
PBM binding z-score [2]: 5.4
PBM binding z-score [3]: 2.37
PBM binding z-score [4]: 3.29
PBM binding z-score [5]: 0.542
PBM binding z-score [6]: 4.69
PBM binding z-score [7]: 4.19
PBM binding z-score [8]: 4.91
PBM binding z-score [9]: 1.78
PBM binding z-score [10]: 3.67
PBM binding z-score [11]: 0.198
PBM binding z-score [12]: 2.04
PBM binding z-score [13]: 0.246
PBM binding z-score [14]: 0.255
PBM binding z-score [15]: 1.61
PBM binding z-score [16]: 4.03
PBM binding z-score [17]: 1.72
PBM binding z-score [18]: 3.78
PBM binding z-score [19]: 1.28
PBM binding z-score [20]: 5.22

ATCGAAAGGTCGAAGGTGAGTGTACCCACCCGAA
PBM binding z-score [1]: 4.5
PBM binding z-score [2]: 3.39
PBM binding z-score [3]: 0.164
PBM binding z-score [4]: 2.8
PBM binding z-score [5]: 0.755
PBM binding z-score [6]: 4.8
PBM binding z-score [7]: 4.86
PBM binding z-score [8]: 4.69
PBM binding z-score [9]: 2.15
PBM binding z-score [10]: 3.8
PBM binding z-score [11]: -0.0432
PBM binding z-score [12]: 2.32
PBM binding z-score [13]: 1.7
PBM binding z-score [14]: 0.661
PBM binding z-score [15]: 1.79
PBM binding z-score [16]: 3.07
PBM binding z-score [17]: 0.136
PBM binding z-score [18]: 4.01
PBM binding z-score [19]: -0.116
PBM binding z-score [20]: 3.86

CCAGACAGGTGAGTAGGTAACTCAGCCTCGATTA
PBM binding z-score [1]: 0.327
PBM binding z-score [2]: 0.14
PBM binding z-score [3]: 0.0547
PBM binding z-score [4]: -0.023
PBM binding z-score [5]: -0.401
PBM binding z-score [6]: 0.695
PBM binding z-score [7]: 0.545
PBM binding z-score [8]: 0.565
PBM binding z-score [9]: -0.111
PBM binding z-score [10]: 0.0174
PBM binding z-score [11]: 2.01
PBM binding z-score [12]: 1.66
PBM binding z-score [13]: -0.259
PBM binding z-score [14]: -0.369
PBM binding z-score [15]: 1.08
PBM binding z-score [16]: -0.277
PBM binding z-score [17]: -0.0681
PBM binding z-score [18]: 0.388
PBM binding z-score [19]: 0.546
PBM binding z-score [20]: 0.279

CAAACTACGTCAAAGGTCAAAGTCGAGCCAACCA
PBM binding z-score [1]: 5.96
PBM binding z-score [2]: 6.21
PBM binding z-score [3]: 4.83
PBM binding z-score [4]: 5.68
PBM binding z-score [5]: 2.75
PBM binding z-score [6]: 6.18
PBM binding z-score [7]: 8.64
PBM binding z-score [8]: 7.97
PBM binding z-score [9]: 6.79
PBM binding z-score [10]: 8.59
PBM binding z-score [11]: 0.954
PBM binding z-score [12]: 3.98
PBM binding z-score [13]: 7.78
PBM binding z-score [14]: 3.09
PBM binding z-score [15]: 4.03
PBM binding z-score [16]: 5.6
PBM binding z-score [17]: 1.77
PBM binding z-score [18]: 6.64
PBM binding z-score [19]: 2.88
PBM binding z-score [20]: 4.73

TCTAGTTGGTCAAAGGTCATACACTCGAAATGCG
PBM binding z-score [1]: 5.83
PBM binding z-score [2]: 6.03
PBM binding z-score [3]: 4.66
PBM binding z-score [4]: 5.62
PBM binding z-score [5]: 2.02
PBM binding z-score [6]: 6.59
PBM binding z-score [7]: 10.8
PBM binding z-score [8]: 9.47
PBM binding z-score [9]: 9.65
PBM binding z-score [10]: 10.2
PBM binding z-score [11]: 3.45
PBM binding z-score [12]: 5.82
PBM binding z-score [13]: 1.78
PBM binding z-score [14]: 2.27
PBM binding z-score [15]: 4.5
PBM binding z-score [16]: 6.04
PBM binding z-score [17]: 3.03
PBM binding z-score [18]: 7.27
PBM binding z-score [19]: 3.78
PBM binding z-score [20]: 4.73

— the supplement of paper PMC6555819
